Laboratory results published in PubChem BioAssay (NCATS).
Where “and” joins values, the source holds several entries; their conditions need not be identical. Equal entries are not always repeated. Results filed as inconclusive are left out. Calls of active or inactive are those of the source. Calls come from the whole dose curve; as a rule, active = well fitted curve in the direction sought with a large enough effect; inconclusive = small, poorly fitted or top-dose-only effect, or another doubt; inactive = no such curve, though single readings can be large; an effect the other way counts as inactive or inconclusive.

Tests used:
[1] = target: Cellular tumor antigen p53 (Homo sapiens) (UniProt P04637); assay: Primary qHTS for small molecule compounds that upregulate eGFP-tagged delta133p53alpha (in N-terminal) cells. (AID 2060322); conditions: NCI-H358 eGFP-delta133p53alpha fluorescence, 24 h; activation: hits give high values;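 note: cells pre-induced with doxycycline then dosed without doxycycline; 0% = DMSO vehicle and 100% = reference activator; nearly all actives have a fitted effect of over 75% in size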
Chain of Cellular tumor antigen p53 (Homo sapiens) (P04637 whole entry, looked up): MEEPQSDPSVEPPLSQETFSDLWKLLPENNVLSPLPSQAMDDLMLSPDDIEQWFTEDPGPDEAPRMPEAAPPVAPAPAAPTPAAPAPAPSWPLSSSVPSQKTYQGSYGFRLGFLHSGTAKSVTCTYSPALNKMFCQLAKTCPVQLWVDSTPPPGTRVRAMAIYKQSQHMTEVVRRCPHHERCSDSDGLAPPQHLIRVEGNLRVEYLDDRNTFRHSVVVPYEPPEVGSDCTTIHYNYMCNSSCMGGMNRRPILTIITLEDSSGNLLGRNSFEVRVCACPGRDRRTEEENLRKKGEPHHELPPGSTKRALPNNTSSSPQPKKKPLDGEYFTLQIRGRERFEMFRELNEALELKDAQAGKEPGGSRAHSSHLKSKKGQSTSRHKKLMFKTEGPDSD
Procedure, shortened: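 NCI-H358 cells pre-induced 24 h with 10 ng/ml doxycycline for eGFP-delta133p53alpha, plated dox-free and exposed 24 h at 37C to titrated compounds. Fixed, Hoechst-stained; gated GFP peak intensity by laser scanning cytometry, normalized to DMSO (0%) and 57.5 uM 5-azacytidine (100%).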

[2] = target: Aldehyde dehydrogenase, mitochondrial (Homo sapiens) (UniProt P05091); assay: qHTS for Inhibitors of the Aldehyde Dehydrogenase Family (ALDH2) Primary screen (AID 2061308); conditions: ALDH2 enzyme inhibition qHTS, 1536-well; series mostly up to 56 µM;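 note: plate controls were vehicle for no effect and reference inhibitor for full effect; nearly all actives have a fitted effect of over 55% in size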
[3] = target: Retinaldehyde dehydrogenase 3 (Homo sapiens) (UniProt P47895); assay: qHTS for Inhibitors of the Aldehyde Dehydrogenase Family (ALDH1A3) Primary screen (AID 2061315); conditions: ALDH inhibition qHTS; series mostly up to 56 µM;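 note: plate controls were DMSO vehicle for no effect and reference inhibitor for full effect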

CC(=O)OC[C@]12[C@H](OC(C)=O)C(=O)[C@@H]3[C@@H](OC(C)=O)[C@@]14O[C@@]3(C)COC(=O)c1cccnc1[C@@H](C)[C@H](C)C(=O)O[C@@H]([C@H](OC(C)=O)[C@@H]2OC(C)=O)[C@]4(C)O
inactive: activation [1] -13.7% | Potency [2] | Potency [3]

CC1=C2C(O)C(=O)OC(c3ccoc3)C2(C)CCC1O (configuration not stated)
inactive: activation [1] -16% | Potency [2] | Potency [3]

CC(=O)O[C@@H]1CC2C(/C=C(\C)C(=O)[C@@]3(O)C[C@@H](C)[C@H](OC(=O)c4ccccc4)C3/C=C/1C)C2(C)C (some centres not stated)
inactive: activation [1] -10.7% | Potency [2] | Potency [3]

COc1c(O)cc2c(c1O)C(=O)O[C@H](C)[C@H]2O
inactive: activation [1] -14.5% | Potency [2] | Potency [3]

NC(=O)[C@H]1CCCCc2c1[nH]c1ccc(Cl)cc21
inactive: activation [1] 15% | Potency [2] | Potency [3]

C[C@]1(OC(=O)/C=C/c2ccccc2)C[C@@H](O)[C@]2(O)C=CO[C@@H](O[C@@H]3O[C@H](CO)[C@@H](O)[C@H](O)[C@H]3O)[C@@H]21
inactive: activation [1] -8.93% | Potency [2] | Potency [3]

C=C1C(OC(C)=O)C(=O)C2C(C)(C)C(OC(C)=O)CCC2(C)C1CC(OC(C)=O)/C(C)=C/COC(C)=O (configuration not stated)
inactive: activation [1] 17.6% | Potency [2] | Potency [3]

C=C1CCC[C@]2(C)CC[C@@](O)(C(=C)C(=O)O)C[C@@H]12
inactive: activation [1] 24.1% | Potency [2] | Potency [3]

CC1(CCOC2OC(CO)C(O)C(O)C2O)CCC23OC2(C1)C(O)CC1C(C)(C(=O)O)CCCC13C (configuration not stated)
inactive: activation [1] -13.7% | Potency [2] | Potency [3]

C=C1[C@H](OC(C)=O)[C@H]2[C@@H](OC(C)=O)C(C)C[C@]2(OC(C)=O)C(=O)[C@H](C)/C=C/C(C)(C)C(=O)[C@H](OC(=O)C(C)C)[C@H]1OC(C)=O (some centres not stated)
inactive: activation [1] -13.7% | Potency [2] | Potency [3]

CCCCn1ccc(N2CCC(c3ccccc3)CC2)c(Cl)c1=O
inactive: activation [1] -2.33% | Potency [2] | Potency [3]

C[C@@H]1O[C@@H](O[C@H]2[C@H](OC(=O)[C@]34CCC(C)(C)C[C@H]3C3=CCC5[C@@]6(C)CC[C@H](O[C@@H]7O[C@H](CO[C@@H]8OC[C@H](O)[C@H](O)[C@H]8O[C@@H]8OC[C@@H](O)[C@H](O)[C@H]8O)[C@@H](O)[C@H](O)[C@H]7O)C(C)(C)C6CC[C@@]5(C)[C@]3(C)C[C@H]4O)O[C@H](CO)[C@@H](O)[C@@H]2O)[C@H](O[C@@H]2O[C@H](CO)[C@@H](O)[C@H](O)[C@H]2O)[C@H](O)[C@H]1O[C@@H]1OC[C@@H](O)[C@H](O[C@@H]2OC[C@@H](O)[C@H](O)[C@H]2O)[C@H]1O (some centres not stated)
inactive: activation [1] -9.92% | activity change, negative = inhibition [2] 6.45% [at 11.2 µM] | activity change, negative = inhibition [3] 8.82% [at 11.2 µM]

CCOc1ccc(S(=O)(=O)n2c(C)nc3ccccc32)cc1
inactive: activation [1] -4.33% | Potency [2] | Potency [3]

CC1OC(O[C@H]2[C@@H](O)C[C@@]3(C)C([C@H](O)C[C@]4(C)C3CC=C3C5CC(C)(C)CC[C@]5(C(=O)OC5OC(CO)C(O)C(O)C5OC5OCC(OC6OCC(OC7OCC(O)C(O)C7O)C(O)C6O)C(OC6OCC(O)(CO)C6O)C5O)CC[C@]34C)[C@]2(C)CO)C(O)C(O)C1O (some centres not stated)
inactive: activation [1] -6.11% | activity change, negative = inhibition [2] -1.36% [at 11.2 µM] | activity change, negative = inhibition [3] -4.53% [at 11.2 µM]

CC1NC(=O)C(Cc2c[nH]c3ccccc23)NC1=O (configuration not stated)
inactive: activation [1] -13.7% | Potency [2] | Potency [3]

OC[C@H]1O[C@H](O[C@]2(CCl)O[C@H](CCl)[C@@H](O)[C@@H]2O)[C@H](O)[C@@H](O)[C@H]1Cl
inactive: activation [1] -5.86% and -10% | Potency [2] | Potency [3]

CC1C2=CC(=O)OC2(O)CC2C1C(OC(=O)c1ccccc1)C(OC(=O)c1ccccc1)C1(O)C2(C)CCC(O)C1(C)C(=O)O (configuration not stated)
inactive: activation [1] 26.7% | Potency [2] | Potency [3]

C[C@@H]1O[C@@H](O[C@H]2[C@H](O)[C@@H](O)[C@H](OC[C@H]3O[C@@H](OC(=O)[C@]45CCC(C)(C)C[C@H]4C4=CCC6[C@@]7(C)C[C@@H](O)[C@H](O)[C@@](C)(CO)C7[C@H](O)C[C@@]6(C)[C@]4(C)CC5)[C@H](O)[C@@H](O)[C@@H]3O)O[C@@H]2CO)[C@H](O)[C@H](O)[C@H]1O (some centres not stated)
inactive: activation [1] 16% | Potency [2] | Potency [3]

C/C=C/C=C/C=C/C(=O)N(C)C(C(=O)NC(C)C(=O)N1CCCC1C(N)=O)C(C)C (configuration not stated)
inactive: activation [1] 17.6% | Potency [2] | Potency [3]

O=C(O)CC/C=C\C[C@H]1CO[C@@H](c2ccccc2Cl)O[C@H]1c1ccccc1O
inactive: activation [1] -9.67% | Potency [2] | Potency [3]

CC1CCC2C(C)(C)[C@@H](O)CC[C@]2(C)C12Cc1c(O)cc3c(c1O2)CN(C(CCC(=O)O)C(=O)O)C3=O (some centres not stated)
inactive: activation [1] 23.2% | Potency [2] | Potency [3]

COC1C(=O)CCC2(CO2)C1(O)C1(C)OC1CC=C(C)C (configuration not stated)
inactive: activation [1] -9.82% | Potency [2] | Potency [3]

C=C1CC2C3(C)C(O)CC(=O)C(C)(C)C3C(O)C(OC(C)=O)C2(C)C2C(=O)OC(C)(C(=O)OC)C(=O)C12C (configuration not stated)
inactive: activation [1] 27.5% | Potency [2] | Potency [3]

CC(C)COc1ccc(CNC(=O)N(Cc2ccc(F)cc2)C2CCN(C)CC2)cc1
inactive: activation [1] -15.7% | Potency [2] | Potency [3]
